# Measurements taken from PubChem BioAssay.
# Calls of active or inactive are those of the source. Unless noted, how the calls were made is not given here.
# Experiments:
# [1] = compounds binding Alexa647 anti-His antibody – biochemical, small-molecule microarray, 635 nm fluorescence, artefact control for SMM control protein annotation, primary screen (AID 1128); conditions: higher = more signal;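 further: score merges feature fluorescence with signal-to-noise for each printed compound spot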
# [2] = test system: Human papillomavirus type 1a E7 protein (residues 1-88); experiment: HPV1a E7 small-molecule binders, primary screen, biochemical, small-molecule microarray, residues 1-88, 635 nm (AID 1129); conditions: small-molecule microarray binding, fluorescence 635 nm; higher = more signal
# [3] = molecular target: Focal adhesion kinase 1 (Homo sapiens) (UniProt Q05397); experiment: PTK2 protein binding on printed compound slides – biochemical, small-molecule microarray, 635/667 nm fluorescence, BSA, DTT, primary screen (AID 1130); conditions: 635 nm fluorescence, higher = more signal;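 further: composite of spot emission at 667 nm and signal to noise over triplicate slides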
# [4] = test system: Fibrinogen (Alexa647-labelled); experiment: Alexa647-fibrinogen binding to printed small molecules – biochemical, small-molecule microarray, 635/667 nm fluorescence, artefact control for SMM control-protein annotation, profiling panel (AID 1131); conditions: fibrinogen-A647 binding fluorescence, higher = more signal;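 further: z-score merges 667 nm fluorescence with per-spot signal-to-noise over triplicate slides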
# [5] = molecular target: Follistatin (Homo sapiens) (UniProt P19883); experiment: FST protein binding to printed compounds – biochemical, small-molecule microarray, 635/667 nm fluorescence, primary screen (AID 1132); conditions: 635 nm fluorescence, higher = more signal
# [6] = molecular target: Fibroblast growth factor 2 (Homo sapiens) (UniProt P09038); experiment: basic fibroblast growth factor binding to printed compounds – biochemical, small-molecule microarray, 635/667 nm fluorescence, primary screen (AID 1133); conditions: FGF2, fluorescence 635/667, higher = more signal
# [7] = JC-1 mitochondrial potential readout, lung cancer cells – cell-based, A549, JC-1 fluorescence, basal, 24 h, 100 nL, profiling panel (AID 1138); conditions: higher = more signal;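 further: A549 lung adenocarcinoma cells under basal conditions with no added stimulus; test concentration not given here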
# Lefty1 = Lefty1 protein binding to printed compounds – biochemical, small-molecule microarray, 635/667 nm fluorescence, primary screen (AID 1139); conditions: fluorescence 635/667, higher = more signal
# [8] = test system: wheat germ agglutinin (Triticum aestivum), Alexa647-labelled; experiment: Alexa647-WGA lectin binding to printed small molecules – biochemical, small-molecule microarray, 635/667 nm fluorescence, artefact control for SMM control-protein annotation, profiling panel (AID 1140); conditions: WGA-A647 binding, 635 nm fluorescence, higher = more signal;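 further: score merges 667 nm feature emission with signal to noise over triplicate slides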
# [9] = molecular target: Luciferin 4-monooxygenase (Photinus pyralis) (UniProt P08659); experiment: inhibition of purified Photinus pyralis luciferase – biochemical, luminescence, purified enzyme, 2006 set, primary screen (AID 1141); conditions: purified firefly luciferase, SteadyGlo luminescence, 30 min; higher = more signal, called active from +8 up or from −8 down;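 further: cell-free assay with purified firefly luciferase at 100 ng per well in PBS; test concentration not given here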
# [10] = test system: Wnt5a (protein binding on small-molecule microarray); experiment: small molecules binding Wnt5a protein – biophysical, small-molecule microarray, 635/667 nm fluorescence, primary screen (AID 1142); conditions: 635 nm fluorescence, higher = more signal;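 further: fluorescence read at 667 nm with signal to noise per printed feature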
# [11] = ATP-based viability of Huh7 replicon cells – cell-based, CellTiter-Glo luminescence, basal, 48 h, cytotoxicity control for HCV replication inhibitor project, primary screen (AID 1143); conditions: higher = more signal, called active from +8 up or from −8 down;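 further: Huh7 hepatoma cells carrying a hepatitis C replication reporter with no stimulus; test concentration not given here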
# [12] = Pseudomonas biofilm growth suppression – PAO1 strain, BacTiter-Glo luminescence, LB-PBS, primary screen (AID 1144); conditions: P. aeruginosa PAO1 biofilm, 12 h, higher = more signal
# [13] = basal CRE-LacZ reporter activity in PC12 – cell-based, unstimulated, primary screen (AID 1145); conditions: no forskolin, luminescence, 4.5 h, higher = more signal, called active from +8 up or from −8 down
# [14] = forskolin-driven CRE-LacZ activity in PC12 – cell-based, CRE-LacZ reporter, forskolin-stimulated, primary screen (AID 1146); conditions: luminescence, 4.5 h, higher = more signal, called active from +8 up or from −8 down;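 further: PC12 cells with 6xCRE LacZ reporter stimulated by forskolin 10 µM; beta-galactosidase reporter signal reflecting CREB driven transcription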
# [15] = molecular target: Streptavidin (Streptomyces avidinii) (UniProt P22629); experiment: compounds binding control protein streptavidin – biophysical, small-molecule microarray, 635/667 nm fluorescence, artefact control for SMM compound annotation, primary screen (AID 1147); conditions: higher = more signal;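 further: signal reflects streptavidin binding to arrayed compounds as a control protein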
# [16] = probe aInhba binding on compound microarray – biochemical, small-molecule microarray, 635/667 nm fluorescence, primary screen (AID 1148); conditions: higher = more signal;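 further: score merges 667nm spot fluorescence with signal-to-noise for antibody binding to printed compounds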
# Torsin-1A (Homo sapiens) [17] = molecular target: Torsin-1A (Homo sapiens) (UniProt O14656); experiment: TOR1A wild-type binding on microarray – cell lysate, small-molecule microarray, lysate, 635/667 nm, primary screen (AID 1149); conditions: COS7 hTOR1A-WT lysate, 635 nm fluorescence, higher = more signal
# Torsin-1A (Homo sapiens) [18] = molecular target: Torsin-1A (Homo sapiens) (UniProt O14656); experiment: torsin A mutant lysate binding on microarrays – cell lysate, small-molecule microarray, COS7 lysate, 635/667 nm fluorescence, primary screen (AID 1150); conditions: COS7 hTOR1A mutant lysate, 635 nm fluorescence, higher = more signal;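 further: score pools 667 nm emission and signal to noise measuring lysate protein binding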
# [19] = test system: Sonic hedgehog protein (Shh); experiment: Sonic hedgehog microarray binding compounds – biochemical, small-molecule microarray, 635/667 nm fluorescence, primary screen (AID 1151); conditions: 635 nm fluorescence, higher = more signal;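 further: Shh protein binding to compounds spotted on small-molecule microarray slides; score combines spot fluorescence intensity with signal-to-noise across triplicate slides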
# Chain of Focal adhesion kinase 1 (Homo sapiens) (Q05397 whole entry, looked up): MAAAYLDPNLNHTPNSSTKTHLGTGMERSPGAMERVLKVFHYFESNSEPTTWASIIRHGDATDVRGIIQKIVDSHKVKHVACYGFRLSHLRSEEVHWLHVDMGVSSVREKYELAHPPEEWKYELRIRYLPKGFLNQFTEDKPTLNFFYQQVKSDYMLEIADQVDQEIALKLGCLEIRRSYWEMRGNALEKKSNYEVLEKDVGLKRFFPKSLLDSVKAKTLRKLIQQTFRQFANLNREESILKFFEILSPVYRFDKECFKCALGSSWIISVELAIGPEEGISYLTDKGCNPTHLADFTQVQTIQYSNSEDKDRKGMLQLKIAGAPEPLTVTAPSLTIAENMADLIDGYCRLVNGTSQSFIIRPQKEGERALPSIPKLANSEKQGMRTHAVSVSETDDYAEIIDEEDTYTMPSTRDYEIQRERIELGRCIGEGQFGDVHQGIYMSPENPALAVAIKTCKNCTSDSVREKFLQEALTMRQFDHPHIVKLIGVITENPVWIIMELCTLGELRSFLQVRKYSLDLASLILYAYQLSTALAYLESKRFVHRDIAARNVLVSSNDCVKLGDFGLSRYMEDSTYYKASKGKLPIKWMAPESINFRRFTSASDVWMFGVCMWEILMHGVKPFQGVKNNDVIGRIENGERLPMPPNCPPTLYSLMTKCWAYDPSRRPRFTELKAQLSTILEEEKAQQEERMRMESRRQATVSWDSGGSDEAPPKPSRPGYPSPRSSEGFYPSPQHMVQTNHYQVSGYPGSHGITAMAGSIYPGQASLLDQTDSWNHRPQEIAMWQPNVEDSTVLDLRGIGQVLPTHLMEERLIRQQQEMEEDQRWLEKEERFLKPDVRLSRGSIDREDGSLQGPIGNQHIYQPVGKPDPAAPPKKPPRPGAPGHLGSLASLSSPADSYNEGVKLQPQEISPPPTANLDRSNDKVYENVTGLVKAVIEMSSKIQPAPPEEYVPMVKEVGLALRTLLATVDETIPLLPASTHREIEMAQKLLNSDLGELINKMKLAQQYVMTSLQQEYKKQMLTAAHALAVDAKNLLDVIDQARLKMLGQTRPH
# Chain of Follistatin (Homo sapiens) (P19883 whole entry, looked up): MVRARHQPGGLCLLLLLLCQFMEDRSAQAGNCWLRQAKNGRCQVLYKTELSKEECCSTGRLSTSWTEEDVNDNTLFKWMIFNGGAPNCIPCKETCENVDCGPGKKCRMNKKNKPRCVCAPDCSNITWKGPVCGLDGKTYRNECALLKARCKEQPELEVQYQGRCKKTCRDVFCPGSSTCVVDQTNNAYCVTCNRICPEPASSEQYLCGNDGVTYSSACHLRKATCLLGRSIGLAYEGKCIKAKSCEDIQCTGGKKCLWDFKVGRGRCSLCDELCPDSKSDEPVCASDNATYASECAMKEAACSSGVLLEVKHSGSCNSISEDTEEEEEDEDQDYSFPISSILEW
# Chain of Torsin-1A (Homo sapiens) (O14656 whole entry, looked up): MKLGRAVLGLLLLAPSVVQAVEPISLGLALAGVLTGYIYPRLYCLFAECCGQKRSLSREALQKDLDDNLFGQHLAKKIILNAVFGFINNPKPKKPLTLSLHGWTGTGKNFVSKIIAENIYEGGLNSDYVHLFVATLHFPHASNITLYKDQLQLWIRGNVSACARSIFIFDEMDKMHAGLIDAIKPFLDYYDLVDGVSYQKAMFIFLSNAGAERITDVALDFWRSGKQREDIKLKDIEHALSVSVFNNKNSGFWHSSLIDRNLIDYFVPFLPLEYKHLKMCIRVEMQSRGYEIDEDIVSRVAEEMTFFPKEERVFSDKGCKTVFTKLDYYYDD
# Chain of Luciferin 4-monooxygenase (Photinus pyralis) (P08659 whole entry, looked up): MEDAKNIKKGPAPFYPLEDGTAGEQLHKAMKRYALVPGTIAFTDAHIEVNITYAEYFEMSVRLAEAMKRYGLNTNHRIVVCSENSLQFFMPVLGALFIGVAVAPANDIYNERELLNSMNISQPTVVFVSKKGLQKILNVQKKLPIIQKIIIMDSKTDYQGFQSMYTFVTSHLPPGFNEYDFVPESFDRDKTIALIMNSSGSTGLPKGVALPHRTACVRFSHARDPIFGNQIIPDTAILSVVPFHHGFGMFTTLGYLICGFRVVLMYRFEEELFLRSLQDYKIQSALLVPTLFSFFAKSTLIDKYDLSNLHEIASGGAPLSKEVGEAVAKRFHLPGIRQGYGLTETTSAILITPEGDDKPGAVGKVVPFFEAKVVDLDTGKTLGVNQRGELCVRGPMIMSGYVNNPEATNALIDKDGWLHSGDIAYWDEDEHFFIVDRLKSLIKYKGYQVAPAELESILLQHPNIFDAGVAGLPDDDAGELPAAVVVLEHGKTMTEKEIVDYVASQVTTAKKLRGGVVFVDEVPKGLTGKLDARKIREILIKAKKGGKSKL
# Chain of Fibroblast growth factor 2 (Homo sapiens) (P09038 whole entry, looked up): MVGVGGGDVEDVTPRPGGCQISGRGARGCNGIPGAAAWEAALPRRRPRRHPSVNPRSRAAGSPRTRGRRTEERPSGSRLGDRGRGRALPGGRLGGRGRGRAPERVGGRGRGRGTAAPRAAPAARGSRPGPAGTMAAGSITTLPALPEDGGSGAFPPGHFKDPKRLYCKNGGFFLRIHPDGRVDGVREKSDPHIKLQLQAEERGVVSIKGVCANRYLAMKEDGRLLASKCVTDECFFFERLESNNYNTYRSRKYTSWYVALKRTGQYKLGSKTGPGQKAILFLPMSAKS
# Chain of Streptavidin (Streptomyces avidinii) (P22629 whole entry, looked up): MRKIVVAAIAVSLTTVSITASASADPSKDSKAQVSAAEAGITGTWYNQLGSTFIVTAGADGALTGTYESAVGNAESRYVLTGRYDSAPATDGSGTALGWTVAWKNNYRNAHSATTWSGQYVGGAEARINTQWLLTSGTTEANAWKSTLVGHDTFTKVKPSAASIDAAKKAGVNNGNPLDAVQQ
Structure (SMILES),composite z-score [1],composite z-score [2],composite z-score [3],composite z-score [4],composite z-score [5],composite z-score [6],z-score [7],composite z-score (Lefty1),composite z-score [8],z-score [9],composite z-score [10],z-score [11],z-score [12],z-score [13],z-score [14],composite z-score [15],composite z-score [16],composite z-score (Torsin-1A (Homo sapiens) [17]),composite z-score (Torsin-1A (Homo sapiens) [18]),composite z-score [19]
COCCOC(=O)N1C(=O)[C@@]2(c3cc(C#CC4=CCCCC4)ccc31)[C@H](c1ccccc1OCCO)N1[C@H](c3ccccc3)[C@H](c3ccccc3)OC(=O)[C@H]1[C@@H]2C(=O)Nc1nc2ccccc2s1,1.16,0.96,0.96,0.868,1.19,0.731,-2.14,1.09,0.754,-2.08 (inactive),0.632,-2.06 (inactive),0.305 (inactive),-0.0526 (inactive),0.687 (inactive),0.827,0.0497,0.881,0.344,1.27
C=CCC(OC(C)=O)[C@@H]1[C@@H](N(Cc2cccc3ccccc23)C(=O)Cc2ccc(OC)cc2)c2cc(OCCCO)ccc2N1C(=O)c1ccc2ccccc2n1 (stereo not given in full),-0.115,-0.0569,0.833,0.733,0.822,0.0677,0.343,-0.0766,0.174,0.565 (inactive),0.216,-2.08 (inactive),-0.253 (inactive),-0.374 (inactive),1.3 (inactive),1.05,0.0569,-0.512,0.0537,0.524
COCCOC(=O)N1C(=O)[C@@]2(c3cc(C#CC4=CCCCC4)ccc31)[C@H](c1ccc(O)cc1)N1[C@H](c3ccccc3)[C@H](c3ccccc3)OC(=O)[C@H]1[C@@H]2C(=O)N1CCN(c2ncccn2)CC1,-0.849,-1.1,-0.415,-0.805,-1.02,-0.958,0.381,-1.14,-0.649,1.18 (inactive),-0.299,0.498 (inactive),-0.572 (inactive),-0.467 (inactive),-0.0588 (inactive),-1.34,-0.152,-0.692,-1.27,-0.589
CCCC[C@@H](O)C1=C(COc2ccccc2)C[C@H]2C(=O)N(C)C(=O)[C@H]2[C@H]1CO,0.0713,-0.231,0.713,-0.247,0.129,-0.16,0.708,0.0695,-0.488,-0.475 (inactive),-0.339,-1.22 (inactive),-1.24 (inactive),2.49 (inactive),-0.94 (inactive),-0.803,-0.102,-0.631,0.596,0.406
CCOC(=O)C1CCCCN1 (stereo not given),0.313,0.859,-0.0288,0.367,0.599,0.522,-0.0223,0.589,0.109,0.48 (inactive),0.781,0.319 (inactive),0.566 (inactive),-0.788 (inactive),-0.398 (inactive),0.412,0.705,0.544,0.388,0.506
C=CCC(OC(C)=O)[C@@H]1[C@@H](N(Cc2cc3ccccc3o2)C(=O)c2ccc(-c3ccccc3)cc2)c2cc(OCCCO)ccc2N1C(=O)c1ccc2ccccc2c1 (stereo not given in full),0.0895,0.0833,-0.394,0.394,0.874,-0.198,1.26,0.795,0.196,-0.455 (inactive),-0.0582,-0.282 (inactive),0.2 (inactive),1.22 (inactive),0.655 (inactive),0.0798,-0.143,0.0664,-0.0892,1.12
CCOC(=O)C[C@H]1[C@H](OC(=O)c2cc3ccccc3oc2=O)[C@@H](NC(=O)c2ccc(-c3ccccc3)cc2)c2cc(OCCCO)ccc2N1C(=O)c1ccc2ccccc2n1,1.04,1.15,0.553,0.458,1.11,0.485,-0.408,0.964,0.543,0.778 (inactive),0.355,-0.168 (inactive),-1.1 (inactive),1.03 (inactive),0.644 (inactive),0.207,0.166,0.626,0.572,1.84
C=CCC(OC(C)=O)[C@@H]1[C@@H](N(Cc2cccc3ccccc23)C(=O)Cc2ccc(F)cc2)c2cc(OCCCO)ccc2N1C(=O)c1ccc2ccccc2n1 (stereo not given in full),-0.478,-0.0554,-0.122,0.0688,0.187,0.386,-0.0984,-0.553,0.748,0.0778 (inactive),0.243,0.0889 (inactive),0.0963 (inactive),0.367 (inactive),0.101 (inactive),-0.0219,0.0614,-0.149,-0.101,-0.0199
C=CC[C@@]1(C(=O)N2CCOCC2)N=C(c2ccc(OCCCO)cc2)O[C@@H]1c1ccccc1CN=[N+]=[N-],3.06,1.23,0.201,0.905,1.35,1.45,1.97,0.349,0.786,0.0079 (inactive),0.935,-2.2 (inactive),0.887 (inactive),0.204 (inactive),-0.818 (inactive),1.28,0.305,0.495,1.46,0.0134
CCOC(=O)C[C@H]1[C@H](OC(=O)c2ccccc2-c2ccccc2)[C@@H](NC(=O)c2ccc(-c3ccccc3)cc2)c2cc(OCCCO)ccc2N1C(=O)c1ccc2ccccc2n1,0.792,0.472,-0.0377,0.456,0.57,0.496,0.687,0.871,0.181,0.555 (inactive),0.0868,0.0395 (inactive),-0.437 (inactive),-0.686 (inactive),0.254 (inactive),0.245,-0.106,0.306,0.554,0.701
